According to PubChem BioAssay AID1159580 (chemical genetic matrix, 2015):
Values joined by “and” are separate entries in the source; they are usually repeats but may differ in a detail not shown here. Identical values can stand only once. Out of some 5,500 compounds screened, about 2,000 (36%) were called active. Roughly 18% stayed inconclusive and do not appear here. Cut-off read from the data, not from the text of the source: active = normalized growth mostly below about 0.91 (no sharp cut-off); inconclusive = no clear call, values can overlap the other calls; inactive = mostly above about 0.92. The list shows a part of the results.

Assay: chemical genetic growth profiling, strain panel (AID 1159580);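 note: tested at 20 µM; growth read once vehicle control cultures reached saturation at 30 °C; 1 = growth at the plate median or of vehicle wells; lower values mean less growth of the strain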
Settings: S. cerevisiae deletion strains, growth OD

Measured: normalized growth

C[C@]12C=CC(=O)C=C1CCC1C3C[C@@H](O)[C@](O)(C(=O)CO)[C@@]3(C)C[C@H](O)[C@@]12F (some centres undefined)
inactive: locus YAL021C, strain ccr4, active compounds read low 0.932 | locus YAL026C, strain drs2, active compounds read low 0.992 | locus YAL030W, strain snc1, active compounds read low 0.996 | locus YBL061C, strain skt5, active compounds read low 0.984 | locus YBR009C, strain hhf1, active compounds read low 0.999 | locus YBR021W, strain FUR4, active compounds read low 1.02 | locus YBR023C, strain chs3, active compounds read low 0.961 | locus YBR171W, strain sec66, active compounds read low 0.976 | locus YBR229C, strain ROT2, active compounds read low 1.01 | locus YBR231C, strain swc5, active compounds read low 1.01 | locus YBR279W, strain paf1, active compounds read low 0.973 | locus YCL011C, strain gbp2, active compounds read low 0.974 | locus YCL016C, strain dcc1, active compounds read low 0.958 | locus YCL029C, strain bik1, active compounds read low 0.98 | locus YCL061C, strain MRC1, active compounds read low 0.996 | locus YCL069W, strain vba3, active compounds read low 0.983 | locus YCR088W, strain abp1, active compounds read low 0.985 | locus YDL005C, strain med2, active compounds read low 0.997 | locus YDL035C, strain GPR1, active compounds read low 1.02 | locus YDL040C, strain nat1, active compounds read low 0.992 | locus YDL074C, strain BRE1, active compounds read low 1.04 | locus YDL101C, strain DUN1, active compounds read low 1.02 | locus YDL134C, strain PPH21, active compounds read low 1 | locus YDL185W, strain tfp1, active compounds read low 0.973 | locus YDL192W, strain arf1, active compounds read low 0.984 | locus YDR001C, strain nth1, active compounds read low 0.983 | locus YDR069C, strain doa4, active compounds read low 0.954 | locus YDR101C, strain arx1, active compounds read low 0.971 | locus YDR137W, strain rgp1, active compounds read low 0.965 | locus YDR150W, strain NUM1, active compounds read low 1.02 | locus YDR159W, strain sac3, active compounds read low 0.975 | locus YDR162C, strain NBP2, active compounds read low 1 | locus YDR195W, strain ref2 0.991 | locus YDR297W, strain sur2, active compounds read low 0.994 | locus YDR318W, strain mcm21, active compounds read low 0.985 | locus YDR334W, strain swr1, active compounds read low 0.976 | locus YDR335W, strain msn5, active compounds read low 0.984 | locus YDR388W, active compounds read low 0.982 | locus YDR392W, strain spt3, active compounds read low 0.896 | locus YDR502C, strain sam2, active compounds read low 0.981 | locus YEL003W, strain gim4, active compounds read low 1 | locus YEL037C, strain rad23, active compounds read low 0.987 | locus YEL061C, strain CIN8 (second series), active compounds read low 0.991 | locus YEL061C, strain CIN8, active compounds read low 1.01 | locus YER015W, strain faa2, active compounds read low 0.999 | locus YER016W, strain bim1, active compounds read low 0.942 | locus YER110C, active compounds read low 0.979 | locus YER111C, strain swi4, active compounds read low 0.975 | locus YER155C, strain BEM2 (second series), active compounds read low 0.989 | locus YER155C, strain BEM2, active compounds read low 1.01 | locus YER167W, strain BCK2, active compounds read low 1 | locus YFR010W, strain ubp6, active compounds read low 1 | locus YGL078C, strain dbp3, active compounds read low 0.981 | locus YGL086W, strain mad1, active compounds read low 0.996 | locus YGL167C, strain pmr1, active compounds read low 0.992 | locus YGL173C, strain kem1, active compounds read low 0.98 | locus YGL227W, strain vid30, active compounds read low 0.962 | locus YGL240W, strain doc1, active compounds read low 0.991 | locus YGL248W, strain PDE1, active compounds read low 1.02 | locus YGL253W, strain hxk2, active compounds read low 0.98 | locus YGR135W, strain pre9, active compounds read low 0.99 | locus YGR229C, strain SMI1, active compounds read low 1.01 | locus YGR252W, strain gcn5, active compounds read low 1.01 | locus YHR013C, strain ard1, active compounds read low 0.952 | locus YHR027C, strain rpn1, active compounds read low 0.998 | locus YHR030C, strain SLT2, active compounds read low 1.01 and 0.984 | locus YHR079C, strain IRE1 (second series), active compounds read low 0.973 | locus YHR079C, strain IRE1, active compounds read low 0.991 | locus YHR094C, strain hxt1, active compounds read low 0.984 | locus YHR129C, strain ARP1, active compounds read low 1.02 | locus YHR142W, strain chs7, active compounds read low 0.956 | locus YHR200W, strain rpn10, active compounds read low 0.988 | locus YIL066C, strain RNR3, active compounds read low 1.01 | locus YIL073C, strain SPO22, active compounds read low 0.984 | locus YIL125W, strain kgd1, active compounds read low 0.989 | locus YIR030C, strain dcg1, active compounds read low 0.98 | locus YJL092W, strain hpr5, active compounds read low 0.99 | locus YJL095W, strain BCK1 (second series), active compounds read low 0.995 | locus YJL095W, strain BCK1, active compounds read low 1.03 and 0.985 | locus YJL115W, strain asf1, active compounds read low 0.971 | locus YJL129C, strain trk1, active compounds read low 0.948 | locus YJL134W, strain LCB3, active compounds read low 1.01 | locus YJL154C, strain vps35, active compounds read low 0.967 | locus YJL164C, strain tpk1, active compounds read low 1.01 | locus YJL166W, strain qcr8, active compounds read low 1.01 | locus YJL168C, strain set2, active compounds read low 0.989 | locus YJL187C, strain SWE1 (second series), active compounds read low 1.01 | locus YJL187C, strain SWE1, active compounds read low 0.982 | locus YJR043C, strain POL32, active compounds read low 1.02
